Assay results from PubChem BioAssay (NCI).
This is part of a sample that, as a whole, favours compounds with a hit. Of some 83,000 tested, about 20% had one in any assay.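 Growth was measured after 48 h exposure to one concentration of compound in 96-well plates. Values under 10 count as active.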 Calls of active or inactive are those of the source.

Assays:
Assay in all cases: NCI-60 one-dose screen, 48 h (100 = growth as untreated, 0 = no growth, -100 = all killed)
Settings in all cases: 10 µM unless noted
[1] = tested on: NCI-H23 lung
[2] = tested on: NCI-H226 lung
[3] = tested on: NCI-H322M lung
[4] = tested on: HOP-62 NSCLC
[5] = tested on: NCI-H460 lung
[6] = tested on: HOP-92 NSCLC
[7] = tested on: NCI-H522 lung
[8] = tested on: A549/ATCC NSCLC
[9] = tested on: 786-0 renal
[10] = tested on: COLO 205 colon
[11] = tested on: DU-145 prostate
[12] = tested on: K-562 leukemia
[13] = tested on: MALME-3M melanoma
[14] = tested on: MDA-MB-231 breast
[15] = tested on: RXF 393 renal
[16] = tested on: SF-268 CNS
[17] = tested on: SF-295 CNS
[18] = tested on: SF-539 CNS
[19] = tested on: UACC-257 melanoma
[20] = tested on: M14 melanoma

Measured: growth

COC(=O)Cn1c2c(c3c(OC)cccc31)C(=O)c1ccccc1-2
inactive: [1] 91.2% | [2] 91.4% | [3] 113% | [4] 87% | [5] 112% | [6] 70.3% | [7] 101% | [8] 100% | [9] 86.6% | [10] 104% | [11] 104% | [12] 91.7% | [13] 95.5% | [14] 98.5% | [15] 114% | [16] 97% | [17] 107% | [18] 101% | [19] 101% | [20] 103%

COc1ccc(-c2nc(SCC(=O)Nc3nc4ccc(C)cc4s3)[nH]c(=O)c2C#N)cc1OC
inactive: [1] 103% | [2] 83.6% | [3] 101% | [4] 74.8% | [5] 100% | [6] 102% | [7] 105% | [8] 105% | [9] 105% | [10] 115% | [11] 114% | [12] 94.4% | [13] 103% | [14] 97.9% | [15] 113% | [16] 95.9% | [17] 96.4% | [18] 92.9% | [19] 103% | [20] 91.3%

Cc1ccc(C(=O)c2ccc(CC(=O)N/N=C/c3cccc(O)c3O)n2C)cc1
active: [5] 8.65%
inactive: [1] 45.4% | [2] 69.1% | [3] 54.4% | [4] 49.9% | [6] 56.3% | [7] 48.8% | [8] 58.7% | [9] 76.4% | [10] 63% | [11] 49.3% | [12] 30.4% | [13] 58.7% | [14] 45.3% | [15] 29.7% | [16] 37.2% | [17] 83.5% | [18] 33.8% | [19] 89.7% | [20] 28.5%

COC(=O)c1ccc2cc(OC)c(OC)cc2c1
inactive: [1] 102% | [2] 97.6% | [3] 108% | [4] 107% | [5] 108% | [6] 94.4% | [8] 77.4% | [9] 91.9% | [10] 122% | [11] 116% | [12] 115% | [13] 117% | [14] 127% | [15] 97% | [16] 114% | [17] 70.4% | [18] 116% | [19] 103% | [20] 110%

CCCn1c(=S)sc2c(NNC(C)=O)nc(C)nc21
inactive: [1] 99.3% | [2] 97.1% | [3] 101% | [4] 78.3% | [5] 101% | [6] 89.4% | [8] 89.1% | [9] 92.2% | [10] 126% | [11] 134% | [12] 68.8% | [13] 101% | [14] 103% | [15] 98.5% | [16] 111% | [17] 121% | [18] 90.6% | [19] 91.7% | [20] 108%

COCCn1cc(-c2nc(-c3cc4cccnc4n3C)cs2)c2ccccc21
inactive: [1] 39.4% | [2] 60.9% | [3] 41.6% | [4] 52.5% | [5] 19.9% | [6] 44.1% | [8] 28.9% | [9] 56.7% | [10] 11.9% | [11] 66.8% | [12] 20% | [13] 70.7% | [14] 37.1% | [15] 70.7% | [16] 58.9% | [17] 36.5% | [18] 60.6% | [19] 49% | [20] 24.3%

Cn1cc(-c2nonc2-c2c[nH]c3ccccc23)c2cc(Br)ccc21
inactive: [1] 52.9% | [2] 75.5% | [3] 53.2% | [4] 25.2% | [5] 14.9% | [6] 63.4% | [8] 27.9% | [9] 50.6% | [10] 15% | [11] 58.1% | [12] 11.1% | [13] 40.8% | [14] 37% | [15] 70.9% | [16] 43.3% | [17] 24.5% | [18] 40.1% | [19] 71.5% | [20] 18.5%
active: [7] 7.04%

O=S(O)c1cc(Cl)cc(Cl)c1OCc1ccccc1
inactive: [1] 101% | [2] 94.5% | [3] 95.9% | [4] 101% | [5] 101% | [6] 87.6% | [7] 96.2% | [8] 90.2% | [9] 102% | [10] 105% | [11] 109% | [12] 106% | [13] 99.8% | [14] 107% | [15] 97.3% | [16] 101% | [17] 108% | [18] 103% | [19] 90.8% | [20] 101%

O=C(NCCCCO)c1cncnc1Nc1ccc2c(ccn2Cc2cccc(F)c2)c1
inactive: [1] 97.6% | [2] 100% | [3] 72.9% | [4] 94.4% | [5] 101% | [6] 92.1% | [7] 76.9% | [8] 84.4% | [9] 92.4% | [10] 97.7% | [11] 96.2% | [12] 82.5% | [13] 93.9% | [14] 69.3% | [15] 101% | [16] 99.3% | [17] 97.6% | [18] 94.4% | [19] 96.7% | [20] 89.9%

COc1cc2c(c(OC)c1OC)C(=O)CC(c1cccc(C(=O)Nc3ccc(C#N)cc3)c1)O2 (stereo not drawn)
inactive: [1] 78.7% | [2] 46.9% | [3] 90.8% | [4] 91.5% | [5] 89.3% | [6] 64.6% | [8] 87.4% | [9] 90.4% | [10] 85.8% | [11] 88% | [12] 42.2% | [13] 96.9% | [14] 73.5% | [15] 99.7% | [16] 88.9% | [17] 77% | [18] 93% | [19] 82.4% | [20] 72.1%

COc1ccc(OC)c(Nc2nnc(-c3cc(OC)c(OC)c(OC)c3)o2)c1
inactive: [1] 90.5% | [2] 96.6% | [3] 98.4% | [4] 94.7% | [5] 107% | [6] 107% | [8] 101% | [9] 95% | [10] 104% | [11] 101% | [12] 95.8% | [13] 88.8% | [14] 88.9% | [15] 110% | [16] 99.6% | [17] 101% | [18] 91.3% | [19] 112% | [20] 101%

Fc1cccc(CNc2c3ccccc3nc3ccccc23)c1
inactive: [1] 33.9% | [2] 50.6% | [3] 40.2% | [4] 47.9% | [5] 12.7% | [7] 37.8% | [8] 29.3% | [9] 36.4% | [10] 17.3% | [11] 41.7% | [12] 15.7% | [13] 50.5% | [14] 30.6% | [15] 32.8% | [16] 62.1% | [17] 25.2% | [18] 26.9% | [19] 58.1% | [20] 38.8%
active: [6] -4.06%

COc1ccc2cc(C(=O)N3CCC([C@@H](C)C(=O)NCc4ccc5c(c4)OCO5)CC3)[nH]c2c1
active: [2] -5.97% [50 µM] | [4] -1.78% [50 µM] | [6] -17.6% [50 µM] | [9] -10.5% [50 µM] | [15] -1.62% [50 µM]
inactive: [1] 26.3% [50 µM] | [3] 86.7% [50 µM] | [5] 41.9% [50 µM] | [8] 53.7% [50 µM] | [10] 88.5% [50 µM] | [11] 60.5% [50 µM] | [12] 77.2% [50 µM] | [13] 44.2% [50 µM] | [14] 34.1% [50 µM] | [16] 32.9% [50 µM] | [17] 48.1% [50 µM] | [18] 41.1% [50 µM] | [19] 77.8% [50 µM] | [20] 65.2% [50 µM]

CN(C)CCCn1c2c(c3ccncc3c1=O)C(=O)c1ccccc1-2
active: [1] -23.1% | [2] -53.1% | [4] -11.4% | [5] -9.77% | [6] -18.1% | [7] -22.5% | [9] 5.98% | [11] -8.23% | [12] -61.6% | [13] -55.8% | [14] 8.66% | [15] -15.7% | [16] -15.3% | [17] 1.81% | [18] -17% | [19] -30.3% | [20] -36.5%
inactive: [3] 21.2% | [8] 30.2% | [10] 10.6%

Brc1ccc(Nc2nc(Nc3cnc4ccccc4c3)c3[nH]cnc3n2)cc1
inactive: [1] 76% | [2] 64.1% | [3] 105% | [4] 64.6% | [5] 65% | [6] 26% | [8] 79.6% | [9] 49.4% | [10] 90.4% | [11] 81.3% | [12] 79.7% | [13] 105% | [14] 53.8% | [15] 75.8% | [16] 76.6% | [17] 84.7% | [18] 87.4% | [19] 90.3% | [20] 84.8%
